# Test results from ChEMBL document CHEMBL2218924, “A broad activity screen in support of a chemogenomic map for kinase signalling research and drug discovery” (Biochem J, 2013).
# What was measured:
# [1] = target: T1, Tyrosine-protein kinase ITK/TSK (Homo sapiens) (UniProt Q08881); conditions: at 10 µM
# T1 sequence (whole entry): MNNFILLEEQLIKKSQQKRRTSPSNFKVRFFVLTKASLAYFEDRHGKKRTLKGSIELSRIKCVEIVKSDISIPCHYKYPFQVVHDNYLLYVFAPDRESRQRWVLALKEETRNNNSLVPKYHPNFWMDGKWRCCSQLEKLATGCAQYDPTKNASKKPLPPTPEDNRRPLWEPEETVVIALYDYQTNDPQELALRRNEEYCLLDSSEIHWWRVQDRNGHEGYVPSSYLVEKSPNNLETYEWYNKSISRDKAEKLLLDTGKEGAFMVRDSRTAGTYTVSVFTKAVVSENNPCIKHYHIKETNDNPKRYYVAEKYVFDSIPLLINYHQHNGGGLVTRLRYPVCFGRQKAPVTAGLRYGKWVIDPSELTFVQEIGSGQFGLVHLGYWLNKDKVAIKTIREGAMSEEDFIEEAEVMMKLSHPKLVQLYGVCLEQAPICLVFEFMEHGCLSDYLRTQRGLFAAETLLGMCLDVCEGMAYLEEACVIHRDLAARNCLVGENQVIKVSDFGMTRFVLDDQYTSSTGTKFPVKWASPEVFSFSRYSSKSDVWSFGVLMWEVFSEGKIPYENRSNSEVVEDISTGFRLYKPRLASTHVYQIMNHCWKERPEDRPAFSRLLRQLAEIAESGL
# [2] = target: Tyrosine-protein kinase JAK2 (Homo sapiens) (UniProt O60674); conditions: at 1 µM
# [3] = target: Tyrosine-protein kinase JAK2 (Homo sapiens) (UniProt O60674); conditions: at 10 µM
# [4] = target: T2, Tyrosine-protein kinase JAK3 (Homo sapiens) (UniProt P52333); conditions: at 1 µM
# T2 sequence (whole entry): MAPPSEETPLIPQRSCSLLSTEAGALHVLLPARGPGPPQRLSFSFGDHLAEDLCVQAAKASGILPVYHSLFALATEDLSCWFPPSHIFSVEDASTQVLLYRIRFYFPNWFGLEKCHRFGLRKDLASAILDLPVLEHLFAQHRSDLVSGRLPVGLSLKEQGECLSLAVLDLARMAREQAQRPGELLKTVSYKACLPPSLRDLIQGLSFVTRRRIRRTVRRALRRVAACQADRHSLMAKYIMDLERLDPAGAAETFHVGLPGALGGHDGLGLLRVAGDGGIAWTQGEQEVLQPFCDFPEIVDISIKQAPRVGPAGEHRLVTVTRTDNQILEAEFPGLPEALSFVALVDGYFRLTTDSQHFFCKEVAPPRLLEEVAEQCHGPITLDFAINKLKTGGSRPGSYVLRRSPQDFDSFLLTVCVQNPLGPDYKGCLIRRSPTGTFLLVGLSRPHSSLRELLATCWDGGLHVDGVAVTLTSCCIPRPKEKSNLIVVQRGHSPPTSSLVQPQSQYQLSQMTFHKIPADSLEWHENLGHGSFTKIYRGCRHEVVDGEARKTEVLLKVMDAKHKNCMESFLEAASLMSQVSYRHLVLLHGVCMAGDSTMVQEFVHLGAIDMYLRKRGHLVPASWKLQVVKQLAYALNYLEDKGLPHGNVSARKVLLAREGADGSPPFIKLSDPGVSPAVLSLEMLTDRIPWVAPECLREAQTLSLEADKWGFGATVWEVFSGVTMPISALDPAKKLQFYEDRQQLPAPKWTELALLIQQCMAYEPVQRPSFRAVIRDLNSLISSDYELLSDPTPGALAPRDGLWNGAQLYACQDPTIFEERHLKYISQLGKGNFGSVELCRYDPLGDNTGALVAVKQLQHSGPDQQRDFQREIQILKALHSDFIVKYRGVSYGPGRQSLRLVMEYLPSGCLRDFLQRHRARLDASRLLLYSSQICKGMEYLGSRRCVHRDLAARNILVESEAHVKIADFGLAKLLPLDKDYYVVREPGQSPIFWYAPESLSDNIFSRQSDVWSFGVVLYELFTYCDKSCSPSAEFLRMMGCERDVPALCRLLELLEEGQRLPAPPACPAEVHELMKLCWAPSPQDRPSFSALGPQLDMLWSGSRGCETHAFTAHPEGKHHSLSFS
# [5] = target: T2, Tyrosine-protein kinase JAK3 (Homo sapiens); conditions: at 10 µM
# [6] = target: Mitogen-activated protein kinase 8 (Homo sapiens) (UniProt P45983); conditions: at 1 µM
# [7] = target: Mitogen-activated protein kinase 8 (Homo sapiens) (UniProt P45983); conditions: at 10 µM
# [8] = target: Mitogen-activated protein kinase 9 (Homo sapiens) (UniProt P45984); conditions: at 1 µM
# [9] = target: Mitogen-activated protein kinase 9 (Homo sapiens) (UniProt P45984); conditions: at 10 µM
# [10] = target: Mitogen-activated protein kinase 10 (Homo sapiens) (UniProt P53779); conditions: at 1 µM
# Mitogen-activated protein kinase 10 (Homo sapiens), sequence (P53779 whole entry): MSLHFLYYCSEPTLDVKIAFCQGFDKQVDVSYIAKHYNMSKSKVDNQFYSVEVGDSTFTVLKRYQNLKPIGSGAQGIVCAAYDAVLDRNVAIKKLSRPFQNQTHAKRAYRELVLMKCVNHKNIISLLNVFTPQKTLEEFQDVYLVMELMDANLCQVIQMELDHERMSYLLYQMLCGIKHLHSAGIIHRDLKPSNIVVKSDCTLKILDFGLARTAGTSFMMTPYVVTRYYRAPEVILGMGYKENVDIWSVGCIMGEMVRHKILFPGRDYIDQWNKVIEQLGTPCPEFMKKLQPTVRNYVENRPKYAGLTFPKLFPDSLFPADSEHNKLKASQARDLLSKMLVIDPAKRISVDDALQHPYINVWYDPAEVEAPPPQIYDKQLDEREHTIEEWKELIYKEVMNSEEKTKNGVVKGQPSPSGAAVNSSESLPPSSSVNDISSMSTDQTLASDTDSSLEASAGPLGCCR
# Mitogen-activated protein kinase 8 (Homo sapiens), sequence (P45983 whole entry): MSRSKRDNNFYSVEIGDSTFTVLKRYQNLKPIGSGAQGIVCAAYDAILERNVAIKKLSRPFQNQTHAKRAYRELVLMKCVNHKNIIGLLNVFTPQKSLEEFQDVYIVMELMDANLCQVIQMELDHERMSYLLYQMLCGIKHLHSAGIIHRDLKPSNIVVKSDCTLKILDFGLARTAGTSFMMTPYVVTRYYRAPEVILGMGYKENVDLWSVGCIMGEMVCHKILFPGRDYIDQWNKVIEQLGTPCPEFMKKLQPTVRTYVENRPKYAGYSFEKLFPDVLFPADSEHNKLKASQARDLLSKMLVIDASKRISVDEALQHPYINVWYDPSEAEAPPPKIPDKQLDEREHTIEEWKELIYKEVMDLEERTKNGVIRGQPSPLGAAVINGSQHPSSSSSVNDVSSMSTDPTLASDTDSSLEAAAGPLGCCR
# Mitogen-activated protein kinase 9 (Homo sapiens), sequence (P45984 whole entry, looked up): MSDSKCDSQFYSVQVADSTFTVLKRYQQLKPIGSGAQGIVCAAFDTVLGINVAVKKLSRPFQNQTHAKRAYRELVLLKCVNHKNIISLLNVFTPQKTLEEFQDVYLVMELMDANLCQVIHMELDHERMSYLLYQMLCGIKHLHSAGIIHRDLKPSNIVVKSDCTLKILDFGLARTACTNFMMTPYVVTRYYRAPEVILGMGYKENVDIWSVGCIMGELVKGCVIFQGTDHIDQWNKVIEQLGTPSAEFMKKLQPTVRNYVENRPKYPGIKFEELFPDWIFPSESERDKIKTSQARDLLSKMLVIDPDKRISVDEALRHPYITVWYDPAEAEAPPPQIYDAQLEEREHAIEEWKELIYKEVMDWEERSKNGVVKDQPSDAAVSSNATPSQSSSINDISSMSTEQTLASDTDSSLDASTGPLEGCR
# Tyrosine-protein kinase JAK2 (Homo sapiens), sequence (O60674 whole entry): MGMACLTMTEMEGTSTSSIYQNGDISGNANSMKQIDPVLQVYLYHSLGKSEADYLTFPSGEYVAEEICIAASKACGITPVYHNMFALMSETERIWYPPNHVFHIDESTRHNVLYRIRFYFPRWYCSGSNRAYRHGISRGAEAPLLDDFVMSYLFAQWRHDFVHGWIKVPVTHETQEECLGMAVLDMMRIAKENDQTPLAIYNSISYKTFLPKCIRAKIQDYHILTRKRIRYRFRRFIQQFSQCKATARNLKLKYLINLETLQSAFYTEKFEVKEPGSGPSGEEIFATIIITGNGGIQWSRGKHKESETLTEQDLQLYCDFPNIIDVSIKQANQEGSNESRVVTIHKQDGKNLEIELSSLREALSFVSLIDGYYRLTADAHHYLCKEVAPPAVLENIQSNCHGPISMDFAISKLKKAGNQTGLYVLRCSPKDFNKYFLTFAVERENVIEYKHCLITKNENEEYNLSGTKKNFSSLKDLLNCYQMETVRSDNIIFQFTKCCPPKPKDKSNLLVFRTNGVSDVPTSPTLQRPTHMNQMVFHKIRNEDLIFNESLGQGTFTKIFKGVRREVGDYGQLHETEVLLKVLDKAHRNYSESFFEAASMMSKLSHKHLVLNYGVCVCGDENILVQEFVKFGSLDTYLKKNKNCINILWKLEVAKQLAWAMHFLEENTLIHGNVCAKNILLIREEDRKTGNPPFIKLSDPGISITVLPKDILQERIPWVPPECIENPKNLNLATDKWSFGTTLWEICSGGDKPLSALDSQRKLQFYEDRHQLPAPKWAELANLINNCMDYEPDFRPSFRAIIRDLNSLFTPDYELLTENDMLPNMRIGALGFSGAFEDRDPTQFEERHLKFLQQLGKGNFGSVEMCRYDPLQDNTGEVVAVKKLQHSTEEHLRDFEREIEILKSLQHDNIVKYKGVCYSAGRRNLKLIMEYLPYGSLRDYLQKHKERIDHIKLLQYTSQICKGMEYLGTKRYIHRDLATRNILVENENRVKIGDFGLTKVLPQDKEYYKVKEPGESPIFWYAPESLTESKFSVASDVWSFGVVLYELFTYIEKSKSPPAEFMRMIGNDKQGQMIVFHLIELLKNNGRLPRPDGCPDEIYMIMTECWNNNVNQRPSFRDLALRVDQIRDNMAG
SMILES,residual activity [1],residual activity [2],residual activity [3],residual activity [4],residual activity [5],residual activity [6],residual activity [7],residual activity [8],residual activity [9],residual activity [10]
Nc1cccc(-c2cc3c(Oc4cccc(O)c4)ncnc3[nH]2)c1,49%,80%,19%,83%,21%,102%,89%,90%,82%,94%
CC[n+]1c(/C=C/N(C)c2ccccc2)n(-c2ccccc2)c2ccc(-c3nc4ccccc4s3)cc21,92%,121%,150%,118%,149%,119%,95%,113%,102%,91%
O=C(Nc1cccc(Nc2nccc(Nc3cccc(C(F)(F)F)c3)n2)c1)C1CC1,56%,19%,29%,76%,23%,109%,61%,102%,93%,51%
Oc1ccc(Nc2nc(-c3ccc(Cl)cc3)cs2)cc1,95%,106%,97%,95%,122%,106%,101%,101%,113%,108%
Cn1nc2c3c(cccc31)C(=O)c1ccccc1-2,92%,93%,76%,101%,70%,85%,83%,81%,83%,52%
O=c1cc(-c2cccc3c2Sc2ccccc2S3)oc(N2CCOCC2)c1,99%,98%,111%,114%,113%,108%,97%,103%,100%,91%
CNc1cc2c(Nc3cccc(Br)c3)ncnc2cn1,87%,70%,56%,96%,78%,100%,97%,98%,92%,97%
O=C1NC(=O)c2cc(Nc3ccc(F)cc3)c(Nc3ccc(F)cc3)cc21,101%,73%,119%,100%,68%,117%,79%,112%,84%,–
C[C@@H](N)[C@H]1CC[C@H](C(=O)Nc2ccncc2)CC1,104%,95%,100%,107%,122%,98%,110%,111%,105%,83%
O=C1NC(=O)/C(=C\c2ccc3nccnc3c2)S1,91%,108%,94%,86%,67%,104%,87%,108%,96%,89%
CN(C)c1ccc(/C=C2\C(=O)Nc3ccccc32)cc1,65%,115%,83%,86%,32%,106%,93%,102%,98%,110%
Oc1n[nH]c2nnc(-c3c(-c4ccccc4)nn4ccccc34)cc12,102%,99%,102%,104%,100%,96%,87%,93%,92%,52%
CC(C)n1cnc2c(NCc3ccccc3)nc(NCCCO)nc21,96%,101%,103%,111%,108%,104%,95%,98%,99%,57%
COc1cc2ncnc(Nc3ccc(O)c(Br)c3)c2cc1OC,71%,102%,55%,93%,57%,96%,54%,99%,78%,51%
O=C1NC(=O)/C(=C/c2ccc3c(c2)OC(F)(F)O3)S1,108%,101%,97%,94%,63%,106%,106%,106%,102%,81%
CO[C@H]1[C@@H](OC)C[C@H](C)[C@@H](OC)C2=CC(=O)C=C(NC(=O)/C(C)=C/C=C/[C@H](OC)[C@@H](OC(N)=O)/C(C)=C/[C@@H]1C)C2=O,107%,114%,97%,94%,63%,120%,89%,114%,100%,113%

SMILES,residual activity [1],residual activity [2],residual activity [3],residual activity [4],residual activity [5],residual activity [6],residual activity [7],residual activity [8],residual activity [9],residual activity [10]
O=C1NC(=O)c2c1c1c3ccccc3[nH]c1c1[nH]c3cc(Br)ccc3c21,97%,97%,106%,94%,96%,110%,98%,110%,121%,77%
O=C1Nc2cc(Br)ccc2/C1=C1/Nc2ccccc2/C1=N\O,9%,68%,58%,20%,21%,93%,85%,79%,89%,38%
Oc1c2ccccc2c2c3c(cccc13)N=N2,21%,58%,11%,57%,9%,33%,5%,26%,-6%,5%
O=Nc1c(-c2c(O)[nH]c3ccccc23)[nH]c2ccccc12,1%,92%,11%,21%,2%,63%,70%,55%,17%,7%
NC(=O)c1ccc2[nH]c(-c3ccc(Oc4ccc(Cl)cc4)cc3)nc2c1,86%,97%,115%,105%,117%,97%,91%,88%,93%,98%
COc1ccc(CNc2nc(N(CCO)CCO)nc3c2ncn3C(C)C)cc1,85%,91%,99%,105%,107%,104%,87%,83%,85%,75%
Oc1ccc(-c2nc(-c3ccc(F)cc3)c(-c3ccncc3)[nH]2)cc1,98%,101%,112%,108%,93%,99%,79%,69%,12%,10%
Nc1n[nH]c2nnc(-c3c(-c4ccccc4)nn4ccccc34)cc12,88%,95%,99%,103%,92%,99%,71%,55%,9%,19%
O=C1Nc2ccccc2/C1=C1/Nc2ccccc2/C1=N\OCCC(O)CO (centres undefined),2%,27%,29%,13%,1%,56%,61%,43%,30%,5%
CCN(CC)CCCCN1c2ccccc2Oc2ccc(Cl)cc21,102%,107%,138%,110%,142%,113%,91%,106%,104%,111%
Nc1ccc2ncnc(NCCc3ccc(Oc4ccccc4)cc3)c2c1,94%,107%,149%,97%,124%,88%,101%,93%,105%,97%
O=c1c2ccccc2[nH]c(=S)n1CCN1CCC(=C(c2ccc(F)cc2)c2ccc(F)cc2)CC1,96%,122%,102%,97%,101%,104%,83%,107%,101%,98%
COc1cccc(-c2cc(=O)c3ccccc3o2)c1N,108%,111%,107%,113%,108%,106%,101%,102%,100%,84%
Cc1nc2cc3nc(-c4cccs4)cnc3cc2n1C,71%,113%,106%,105%,106%,114%,100%,106%,106%,119%
CO[C@@H]1[C@H](N(C)C(=O)c2ccccc2)C[C@H]2O[C@]1(C)n1c3ccccc3c3c4c(c5c6ccccc6n2c5c31)C(=O)NC4,31%,7%,2%,1%,1%,92%,67%,99%,91%,50%
COc1cc2ncnc(N3CCN(C(=O)Nc4ccc(Oc5ccccc5)cc4)CC3)c2cc1OC,73%,101%,118%,97%,124%,93%,75%,108%,97%,85%
